Assay outcomes as filed in PubChem.
BAZ2B block – qHTS Assay for Inhibitors of BAZ2B. Bromodomain adjacent to zinc finger domain protein 2B (Homo sapiens), Q9UIF8. AlphaScreen BAZ2B-H3K14Ac peptide displacement. Potency, µM (titrated, usually from 114 µM), for the others: at the top dose activity change, negative = inhibition, hits mostly inhibitors. actives 4.4% (n = 360,000). AID 504333, 2011; also: % is scaled to controls: 0 for no effect and ±100 for the full control effect; nearly all actives have a fitted effect of over 60% in size
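Compounds, titrated to a top concentration of 110 uM, were incubated 30 min at room temperature with preformed BAZ2B/acetyl-K14 H3 peptide complex (50 nM each). Proximity signal was measured by AlphaScreen after 20 min with beads.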
JMJD2A Tudor inh – qHTS Assay for Inhibitors of JMJD2A-Tudor Domain; Lysine-specific demethylase 4A (Homo sapiens), O75164; AlphaScreen JMJD2A-Tudor / H3K4me3 peptide binding; Potency, µM (top dose mostly 114 µM), inactives show at the top dose activity change, negative = inhibition, usual class: inhibitors; actives 4.4% (n = 390,000); AID 504339, 2011; also: % is scaled to controls: 0 for no effect and ±100 for the full control effect; nearly all actives have a fitted effect of over 50% in size
Target sequence (O75164 whole entry, looked up, the tested form may be a part): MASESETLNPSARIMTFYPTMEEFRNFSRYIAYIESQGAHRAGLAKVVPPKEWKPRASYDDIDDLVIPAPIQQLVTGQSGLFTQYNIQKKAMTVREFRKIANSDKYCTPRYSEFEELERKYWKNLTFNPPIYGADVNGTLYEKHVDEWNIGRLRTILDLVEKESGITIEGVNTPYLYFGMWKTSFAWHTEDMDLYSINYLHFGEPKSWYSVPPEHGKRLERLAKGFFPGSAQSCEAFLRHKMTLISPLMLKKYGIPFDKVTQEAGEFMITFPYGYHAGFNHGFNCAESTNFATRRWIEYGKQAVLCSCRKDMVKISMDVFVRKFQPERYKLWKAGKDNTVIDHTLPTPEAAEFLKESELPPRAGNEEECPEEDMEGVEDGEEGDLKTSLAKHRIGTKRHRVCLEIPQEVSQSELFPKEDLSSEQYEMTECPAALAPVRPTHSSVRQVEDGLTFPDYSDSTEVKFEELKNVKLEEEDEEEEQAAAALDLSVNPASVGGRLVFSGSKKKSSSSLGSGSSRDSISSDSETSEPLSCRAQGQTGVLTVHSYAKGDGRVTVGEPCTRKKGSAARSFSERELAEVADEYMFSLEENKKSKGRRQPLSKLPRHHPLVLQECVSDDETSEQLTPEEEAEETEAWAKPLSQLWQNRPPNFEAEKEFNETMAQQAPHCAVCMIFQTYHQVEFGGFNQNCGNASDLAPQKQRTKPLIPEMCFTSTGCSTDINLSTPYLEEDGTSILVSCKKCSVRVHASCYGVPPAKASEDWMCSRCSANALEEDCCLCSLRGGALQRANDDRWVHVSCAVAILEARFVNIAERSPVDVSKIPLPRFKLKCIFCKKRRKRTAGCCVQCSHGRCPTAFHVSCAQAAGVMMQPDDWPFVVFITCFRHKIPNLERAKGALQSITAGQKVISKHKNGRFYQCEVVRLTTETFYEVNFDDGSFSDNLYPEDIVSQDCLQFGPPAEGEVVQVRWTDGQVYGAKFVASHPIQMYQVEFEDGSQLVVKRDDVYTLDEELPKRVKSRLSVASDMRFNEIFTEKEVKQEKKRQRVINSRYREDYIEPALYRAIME
G9a block – qHTS Assay for Inhibitors of Histone Lysine Methyltransferase G9a | G9a H3K9 monomethylation, AlphaScreen, 2 h | AID 504332, 2011 | Histone-lysine N-methyltransferase EHMT2 (Homo sapiens), Q96KQ7 | actives 8.8% (n = 350,000) | Potency, µM (series often up to 102 µM), without a hit: at the top dose activity, negative = inhibition, usual class: inhibitors; also: % is scaled to controls: 0 for no effect and ±100 for the full control effect; nearly all actives have a fitted effect of over 75% in size
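AlphaScreen detection with an anti-monomethyl H3K9 antibody quantified product after a 2 h room-temperature reaction containing 500 nM biotinylated H3K9 peptide, 20 µM SAM and 20 nM enzyme, which had been preincubated 15 min with compound.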
HP1b binding inh – HTS for Inhibitors of HP1-beta Chromodomain Interactions with Methylated Histone Tails | Chromobox protein homolog 1 (Homo sapiens), P83916 | AlphaScreen HP1-beta / biotin-H3K9me3 peptide binding | Potency, µM (series often up to 114 µM), for the others: at the highest dose activity change, negative = inhibition, hits mostly inhibitors | actives 0.56% (n = 390,000); also: nearly all actives have a fitted effect of over 70% in size
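Compound inhibition of the preformed complex between 50 nM HP1-beta and 50 nM biotinylated H3K9me3 peptide was read by AlphaScreen. Buffer was PBS pH 7.4 with 0.01% Tween-20. Incubations ran 30 min at room temperature, with 10 ug/mL donor/acceptor beads.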
PLK1 PBD block – qHTS for Inhibitors of PLK1-PDB (polo-like kinase 1 - polo-box domain): Primary Screen | Serine/threonine-protein kinase PLK1 (Homo sapiens), P53350 | Plk1 PBD binding of FITC phosphopeptide, fluorescence polarization | Potency, µM, without a hit: max response, negative = inhibition, most hits filed as inhibitors | actives 2.8% (n = 360,000) | AID 720504, 2013; also: series mostly up to about 57 µM; % is scaled to controls: 0 for no effect and ±100 for the full control effect; nearly all actives have a fitted effect of over 65% in size
ALOX12 inh – Primary qHTS assay for inhibitors of human arachidonate 12S-lipoxygenase (ALOX12): Round 2. purified 12hLO, xylenol orange hydroperoxide absorbance. Polyunsaturated fatty acid lipoxygenase ALOX12 (Homo sapiens), P18054. Potency, µM (top dose mostly 108 µM), for the others: at the top dose activity change, negative = inhibition, actives largely listed as inhibitors. actives 1.1% (n = 580,000); also: % is scaled to controls: 0 for no effect and ±100 for the full control effect
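Purified human 12hLO at 150 nM in 25 mM Hepes, 0.01% Triton X-100, pH 7.0, preincubated 15 min at room temperature with compound. Reaction started with 40 uM arachidonic acid, 30 min at room temperature. Hydroperoxide measured by Fe-xylenol orange, 573/405 nm absorbance ratio.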
Active calls of the source: *; ? = inconclusive; . = not tested or not shown; [ ] = dose if it differs, or a comment. Hits are enriched below; roughly 9% of the tested compounds scored in any of these assays. Calls follow the shape of the dose curve; as a rule, active = well fitted curve in the direction sought with a large enough effect; inconclusive = small, poorly fitted or top-dose-only effect, or another doubt; inactive = no such curve, though single readings can be large; an effect the other way counts as inactive or inconclusive. Potency is read from the fitted curve at half-maximal effect.

SMILES | BAZ2B block | JMJD2A Tudor inh | G9a block | HP1b binding inh | PLK1 PBD block | ALOX12 inh
CCOC(=O)c1ccc(NC(=O)CSc2nccn2C)cc1 | ? | -21.4% | ? | 32.0% | -14.2% | -12.3%
O=C(NN=C1CCCCCC1)c1ccncc1 | -12.0% | -16.6% | . | 63.0% | -7.0% | 498.3%
COc1cc(OC)c(OC)cc1/C=C1/Cc2ccccc2C1=O | 3.7% | -21.8% | -8.8%[2.33 µM] | 81.8% | -7.8% | 0.0%
CC(C)(C)C(=O)NC1CC(=O)N(c2ccc3c(c2)OCCO3)C1 (configuration not stated) | -14.6% | -7.1% | 7.8%[59 µM] | 6.1% | . | -5.8%
Cc1ccc(Nc2nc(CSc3nnc(-c4ccncc4)n3C)cs2)cc1 | -17.8% | -28.5% | 39.8µM* | 8.4% | -3.6% | 2.7%
CCOC(=O)c1c(/N=C/C2C(=O)CCCC2=O)sc2c1CCCC2 | 5.9% | 0.7% | ? | 31.0% | -5.0% | -9.7%
Cc1ccc(CSc2nnc(-c3ccncc3)n2C)cc1 | ? | 89.1µM* | -10.3% | 46.6% | 3.8% | 0.0%
O=[N+]([O-])c1ccc(CNc2ccc(Cl)cc2)s1 | 35.5µM* | ? | 44.7µM* | ? | -2.8% | ?
O=C1CSC(c2cccc([N+](=O)[O-])c2)N1CCN1CCCCC1 (configuration not stated) | -23.1% | -20.0% | 9.1% | 18.0% | -3.1% | -17.0%
COc1ccc(OCCSc2nnc(CC(=O)Nc3cccc(Cl)c3Cl)n2C)cc1 | -12.3% | ? | 3.16µM* | 8.1% | 0.0% | ?
CC(=O)C1CCC2C(CCC3=CC(=O)CCC32)C1 (configuration not stated) | . | -20.7% | . | -10.8% | -11.6% | -0.2%
N#CC1C(=O)c2ccccc2C1c1ccccc1 (configuration not stated) | . | ? | . | -18.4% | 29.9µM* | ?
O=[N+]([O-])c1cccc(/C([O-])=C(/C(=S)Nc2cccc3ccccc23)[n+]2ccccc2)c1 | -35.7% | ? | 5.62µM* | ? | -16.5% | -29.1%
CCC(Sc1nc2ccccc2c2nc3ccccc3n12)C(=O)NCc1ccco1 (configuration not stated) | 3.7% | . | -8.4% | . | . | .
CCCN(CCC)CCNC(=O)c1cc2c(-c3ccccc3F)nn(C)c2s1 | 1.3% | -17.6% | -18.8% | 39.0% | -9.7% | ?
CC(Oc1ccc(-c2ccccc2)c(F)c1)c1ccn(S(=O)(=O)c2ccc(Br)cc2)n1 (configuration not stated) | 5.8% | 9.1% | 41.8% | 42.4% | -2.1% | 0.0%
COc1ccc(C(=O)/C=C/Nc2cccc(O)c2)cc1 | -30.5% | 10.5% | 39.8µM* | 28.7% | -2.7% | ?
C#CCOCCOCCOCCNc1nc(N2CCN(C(=O)[C@H](CCC(=O)O)n3cc(C(N)CC(C)C)nn3)CC2)nc(N2CCN(C(=O)[C@H](Cc3ccc(O)cc3)n3cc(C(N)CC(C)C)nn3)CC2)n1 (some centres not stated) | 79.4µM* | 79.4µM* | ? | 22.6% | -8.0% | .
CCCCOC(=O)C1CCCC(C)N1 (configuration not stated) | -38.5% | 22.4µM* | 28.2µM* | -6.1% | -7.2% | ?
COc1cc(C(=S)N2CCN(c3ccccc3Cl)CC2)cc(O)c1O | 50.1µM* | 31.6µM* | 1.78µM* | 11.2µM* | 16.8µM* | ?
COc1cc(/C=C2\C(=O)N(c3ccc(S(N)(=O)=O)cc3)N=C2C)ccc1OC(=O)c1ccco1 | ? | ? | ? | 2.9% | 3.77µM* | ?
COc1ccccc1C(=O)N1CC[C@H]2COC(=O)N2c2ccccc2C1 | . | . | . | . | . | -0.9%[176 µM]
COc1cccc(CC(=O)N2CCC3(CC2)NC(=O)N(c2cccc(F)c2)N3)c1 | . | . | . | . | . | 5.01µM*
COc1ccccc1/C=c1\sc2nc(-c3ccco3)nn2c1=O | 35.5µM* | 17.8µM* | 20µM* | 50.1µM* | ? | .
CCN(CC)Cc1nc2sc(C(=O)OC)c(C)c2c(=O)[nH]1 | . | . | . | . | . | -4.1%
SMILES | BAZ2B block | JMJD2A Tudor inh | G9a block | HP1b binding inh | PLK1 PBD block | ALOX12 inh
Oc1ccccc1-c1nc(NCc2cccnc2)c2ccccc2n1 | -21.1% | -14.0%[11.4 µM] | 23.9% | 56.6% | -15.1% | -13.4%
CCOc1ccccc1OCCOCCN1CC(C)OC(C)C1 (configuration not stated) | ? | ? | 15.8µM* | -20.6% | -20.7% | -30.5%
Cc1cccnc1NC(=O)c1ccc2nc(N)sc2c1 | 3.6% | -2.1% | 39.8µM* | 13.9% | ? | 4.6%
O=C(C1CCN(C2CC(=O)N(c3cccc(Cl)c3)C2=O)CC1)N1CCCC1 (configuration not stated) | -10.1% | -10.9% | ? | 49.3% | -14.6% | 267.5%
O=C(c1ccc2ccccc2c1)N1CCN(c2ccccn2)CC1 | -24.7% | -19.1% | 6.2% | 7.9% | -7.5% | 0.0%
CCOC(=O)c1scc(-c2ccc(C)cc2)c1S(=O)(=O)Nc1ccccc1C | . | . | . | . | . | 18.0%
O=C(c1cccc(Cl)c1)C1CCCN(Cc2ccc(N3CCNC3=O)cc2)C1 (configuration not stated) | ? | ? | 50.1µM* | 8.0% | -3.9% | -0.4%
COc1ccc(Cl)cc1-c1nc(N)nc(NC2CCCCC2)n1 | 0.2% | -11.5% | 11.8%[59 µM] | 39.1% | -3.4% | -1.5%
Nc1ccc2nc(SCc3cccc(F)c3)sc2c1 | . | -32.9% | 44.7µM* | -6.6% | -20.4% | -7.4%
CC1(C)C(=O)NCCN1C(=O)CCCC(=O)O | -24.5% | -7.7% | -2.3% | 34.4% | -3.5% | -1.2%
CC(C)(C)c1ccc(NC(=O)C2=CN3CCS(=O)(=O)N=C3C=C2)cc1 | 12.2% | 3.7% | 7.08µM* | 26.3% | 3.3% | 12.0%
CCc1n[nH]c(CC2CCN(C(=O)c3ccc(OC)c(OC)c3)CC2)n1 | . | . | . | . | . | 41.7%
CC(=O)c1ccc(S(=O)(=O)NCC(=O)NC(c2nc3ccccc3[nH]2)C(C)C)cc1 (configuration not stated) | . | -28.4% | . | 12.6% | 18.9µM* | ?
CCCNC(=O)c1ccc(N2CCC3(CC2)CC(c2ccccc2)=NO3)c(NC(=O)c2cccc(OC)c2)c1 | ? | 56.2µM* | 44.7µM* | 22.9% | 26.7µM* | -15.0%
